“And” between values parts separate entries of the source, which are not always exact repeats. Equal values may be shown once. About 2,000 (36%) of roughly 5,500 compounds were called active. Not shown: some 18% with an inconclusive outcome. Cut-off read from the data, not from the text of the source: active = normalized growth mostly below about 0.91 (no sharp cut-off); inconclusive = no clear call, values can overlap the other calls; inactive = mostly above about 0.92. The list shows a part of the results.
Assay: chemical genetic growth profiling, strain panel (AID 1159580);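 note: tested at 20 µM; growth read once vehicle control cultures reached saturation at 30 °C; 1 = growth at the plate median or of vehicle wells; lower values mean less growth of the strain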
Details: S. cerevisiae deletion strains, growth OD

Measured: normalized growth

CC(CCC(=O)O)[C@H]1CCC2C3CC[C@@H]4C[C@H](O)CC[C@]4(C)C3CC[C@@]21C (stereo not given in full)
active: locus YAL013W, strain DEP1, stronger effect = lower value 0.831 | locus YBR009C, strain hhf1, stronger effect = lower value 0.888 | locus YCL016C, strain dcc1, stronger effect = lower value 0.909 | locus YDL035C, strain GPR1, stronger effect = lower value 0.528 | locus YDL074C, strain BRE1, stronger effect = lower value 0.698 | locus YDL101C, strain DUN1, stronger effect = lower value 0.713 | locus YDL192W, strain arf1, stronger effect = lower value 0.856 | locus YDR137W, strain rgp1, stronger effect = lower value 0.452 | locus YDR162C, strain NBP2, stronger effect = lower value 0.208 | locus YDR392W, strain spt3, stronger effect = lower value 0.735 | locus YDR502C, strain sam2, stronger effect = lower value 0.878 | locus YEL061C, strain CIN8, stronger effect = lower value 0.912 | locus YER015W, strain faa2, stronger effect = lower value 0.907 | locus YER155C, strain BEM2, stronger effect = lower value 0.852 | locus YGL086W, strain mad1, stronger effect = lower value 0.923 | locus YGL173C, strain kem1, stronger effect = lower value 0.701 | locus YGL248W, strain PDE1, stronger effect = lower value 0.827 | locus YGR078C, strain PAC10, stronger effect = lower value 0.757 | locus YGR135W, strain pre9, stronger effect = lower value 0.84 | locus YGR229C, strain SMI1, stronger effect = lower value 0.356 | locus YHR094C, strain hxt1, stronger effect = lower value 1.08 [resistant] | locus YHR129C, strain ARP1, stronger effect = lower value 0.791 | locus YHR142W, strain chs7, stronger effect = lower value 0.873 | locus YIL066C, strain RNR3, stronger effect = lower value 0.79 | locus YJL095W, strain BCK1 (second series), stronger effect = lower value 0.893 | locus YJL166W, strain qcr8, stronger effect = lower value 0.83 | locus YJL168C, strain set2, stronger effect = lower value 1.14 [resistant] | locus YJL187C, strain SWE1 (second series), stronger effect = lower value 0.791 | locus YJR043C, strain POL32, stronger effect = lower value 0.849 | locus YKL190W, strain CNB1, stronger effect = lower value 0.882 | locus YKR001C, strain vps1, stronger effect = lower value 0.861 | locus YLR027C, strain aat2, stronger effect = lower value 0.921 | locus YLR039C, strain RIC1, stronger effect = lower value 0.479 | locus YLR102C, strain apc9, stronger effect = lower value 1.08 [resistant] | locus YLR262C, strain YPT6 (second series), stronger effect = lower value 0.488 | locus YLR262C, strain YPT6, stronger effect = lower value 0.321 | locus YLR320W, strain mms22, stronger effect = lower value 0.706 | locus YLR330W, strain CHS5, stronger effect = lower value 0.849 | locus YLR342W, strain FKS1 (second series), stronger effect = lower value 0.566 | locus YLR342W, strain FKS1, stronger effect = lower value 0.688 | locus YLR418C, strain cdc73, stronger effect = lower value 0.74 | locus YMR058W, strain fet3, stronger effect = lower value 0.871 | locus YMR205C, strain PFK2, stronger effect = lower value 0.854 | locus YMR307W, strain GAS1, stronger effect = lower value 0.456 | locus YNL067W, strain RPL9B, stronger effect = lower value 0.756 | locus YNL071W, strain lat1, stronger effect = lower value 0.809 | locus YNL307C, strain MCK1, stronger effect = lower value 0.795 | locus YNR052C, strain pop2, stronger effect = lower value 0.838 | locus YOR001W, strain rrp6, stronger effect = lower value 0.851 | locus YOR069W, strain VPS5, stronger effect = lower value 0.876 | locus YOR083W, strain WHI5, stronger effect = lower value 0.844 | locus YOR106W, strain vam3, stronger effect = lower value 0.77 | locus YOR136W, strain idh2, stronger effect = lower value 1.08 [resistant] | locus YOR184W, strain ser1, stronger effect = lower value 0.505 | locus YOR316C, strain cot1, stronger effect = lower value 1.1 [resistant] | locus YPL051W, strain arl3, stronger effect = lower value 0.793 | locus YPL078C, strain atp4, stronger effect = lower value 0.892 | locus YPR119W, strain clb2, stronger effect = lower value 1.11 [resistant] | locus YPR141C, strain kar3, stronger effect = lower value 1.09 [resistant]
0.762 (active) and 0.955 (inactive): locus YHR030C, strain SLT2, stronger effect = lower value
inactive: locus YAL021C, strain ccr4, stronger effect = lower value 0.982 | locus YAL026C, strain drs2, stronger effect = lower value 0.946 | locus YAL030W, strain snc1, stronger effect = lower value 0.989 | locus YBL061C, strain skt5, stronger effect = lower value 1.03 | locus YBR021W, strain FUR4, stronger effect = lower value 0.932 | locus YBR023C, strain chs3, stronger effect = lower value 0.924 | locus YBR171W, strain sec66, stronger effect = lower value 1.01 | locus YBR229C, strain ROT2, stronger effect = lower value 1.04 | locus YBR231C, strain swc5, stronger effect = lower value 0.939 | locus YBR279W, strain paf1, stronger effect = lower value 1.01 | locus YCL011C, strain gbp2, stronger effect = lower value 0.974 | locus YCL029C, strain bik1, stronger effect = lower value 0.993 | locus YCL061C, strain MRC1, stronger effect = lower value 0.931 | locus YCL069W, strain vba3, stronger effect = lower value 1 | locus YCR088W, strain abp1, stronger effect = lower value 0.993 | locus YDL005C, strain med2, stronger effect = lower value 1.01 | locus YDL040C, strain nat1, stronger effect = lower value 1.03 | locus YDL185W, strain tfp1, stronger effect = lower value 1.04 | locus YDR001C, strain nth1, stronger effect = lower value 1.02 | locus YDR069C, strain doa4, stronger effect = lower value 0.947 | locus YDR101C, strain arx1, stronger effect = lower value 0.977 | locus YDR159W, strain sac3, stronger effect = lower value 0.925 | locus YDR195W, strain ref2 1.07 | locus YDR297W, strain sur2, stronger effect = lower value 1 | locus YDR318W, strain mcm21, stronger effect = lower value 0.951 | locus YDR334W, strain swr1, stronger effect = lower value 0.989 | locus YDR335W, strain msn5, stronger effect = lower value 0.926 | locus YDR388W, stronger effect = lower value 1.01 | locus YEL003W, strain gim4, stronger effect = lower value 0.94 | locus YEL037C, strain rad23, stronger effect = lower value 0.994 | locus YEL061C, strain CIN8 (second series), stronger effect = lower value 1.01 | locus YER016W, strain bim1, stronger effect = lower value 1 | locus YER110C, stronger effect = lower value 1.07 | locus YER111C, strain swi4, stronger effect = lower value 1.01 | locus YER155C, strain BEM2 (second series), stronger effect = lower value 1.04 | locus YER167W, strain BCK2, stronger effect = lower value 0.906 | locus YFR010W, strain ubp6, stronger effect = lower value 0.982 | locus YGL078C, strain dbp3, stronger effect = lower value 0.926 | locus YGL167C, strain pmr1, stronger effect = lower value 0.988 | locus YGL227W, strain vid30, stronger effect = lower value 1 | locus YGL240W, strain doc1, stronger effect = lower value 0.89 | locus YGL253W, strain hxk2, stronger effect = lower value 0.989 | locus YGR252W, strain gcn5, stronger effect = lower value 0.792 | locus YHR013C, strain ard1, stronger effect = lower value 1.01 | locus YHR027C, strain rpn1, stronger effect = lower value 0.94 | locus YHR079C, strain IRE1 (second series), stronger effect = lower value 1.06 | locus YHR079C, strain IRE1, stronger effect = lower value 0.955 | locus YHR200W, strain rpn10, stronger effect = lower value 1.02 | locus YIL073C, strain SPO22, stronger effect = lower value 0.937 | locus YIL125W, strain kgd1, stronger effect = lower value 1.04 | locus YIR030C, strain dcg1, stronger effect = lower value 1.04 | locus YJL092W, strain hpr5, stronger effect = lower value 0.966 | locus YJL115W, strain asf1, stronger effect = lower value 1.01 | locus YJL129C, strain trk1, stronger effect = lower value 0.914 | locus YJL134W, strain LCB3, stronger effect = lower value 1.04 | locus YJL154C, strain vps35, stronger effect = lower value 0.997 | locus YJL164C, strain tpk1, stronger effect = lower value 0.92 | locus YJL187C, strain SWE1, stronger effect = lower value 0.979 | locus YJR066W, strain TOR1, stronger effect = lower value 0.952 | locus YKL009W, strain mrt4, stronger effect = lower value 0.935 | locus YKL068W, stronger effect = lower value 1.05 | locus YKL085W, strain MDH1 (second series), stronger effect = lower value 1.03 | locus YKL085W, strain MDH1, stronger effect = lower value 1.03 | locus YKL160W, strain elf1, stronger effect = lower value 0.927 | locus YKR026C, strain gcn3, stronger effect = lower value 1.02 | locus YKR091W, strain srl3, stronger effect = lower value 1.03 | locus YLL001W, strain dnm1, stronger effect = lower value 0.933 | locus YLL026W, stronger effect = lower value 0.955 | locus YLL041C, strain sdh2, stronger effect = lower value 1.02 | locus YLR058C, strain SHM2, stronger effect = lower value 0.893 | locus YLR113W, strain HOG1, stronger effect = lower value 0.963 | locus YLR221C, strain rsa3, stronger effect = lower value 0.938 | locus YLR258W, strain gsy2, stronger effect = lower value 0.967 | locus YLR268W, strain sec22, stronger effect = lower value 0.886 | locus YLR357W, strain rsc2, stronger effect = lower value 1.07 | locus YLR370C, strain arc18, stronger effect = lower value 0.991 | locus YLR371W, strain rom2, stronger effect = lower value 1.09 | locus YLR384C, strain iki3, stronger effect = lower value 1.07 | locus YML016C, strain PPZ1, stronger effect = lower value 1.01 | locus YML032C, strain rad52, stronger effect = lower value 0.914 | locus YML120C, strain ndi1, stronger effect = lower value 0.93 | locus YML124C, strain tub3, stronger effect = lower value 1.05 | locus YMR078C, strain ctf18, stronger effect = lower value 1.06 | locus YMR125W, strain sto1, stronger effect = lower value 1.08 | locus YMR129W, stronger effect = lower value 1.03 | locus YMR223W, strain ubp8, stronger effect = lower value 0.934 | locus YMR231W, strain pep5, stronger effect = lower value 0.95 | locus YNL128W, strain TEP1, stronger effect = lower value 0.866 | locus YNL183C, strain NPR1, stronger effect = lower value 0.935 | locus YNL209W, strain ssb2, stronger effect = lower value 0.993 | locus YNL233W, strain BNI4, stronger effect = lower value 0.926 | locus YNL248C, strain rpa49, stronger effect = lower value 0.938 | locus YNL250W, strain rad50, stronger effect = lower value 1.02 | locus YNL271C, strain bni1, stronger effect = lower value 1.02 | locus YNL298W, strain CLA4, stronger effect = lower value 0.978 | locus YNL322C, strain KRE1 (second series), stronger effect = lower value 1.01 | locus YNR049C, strain mso1, stronger effect = lower value 0.987 | locus YOL012C, strain htz1 1.89 | locus YOL147C, strain pex11, stronger effect = lower value 1.02 | locus YOR061W, strain CKA2, stronger effect = lower value 0.964 | locus YOR070C, strain gyp1, stronger effect = lower value 0.953 | locus YOR080W, strain dia2, stronger effect = lower value 0.973 | locus YOR144C, strain elg1, stronger effect = lower value 1.02 | locus YOR231W, strain MKK1, stronger effect = lower value 0.97 | locus YOR265W, strain rbl2, stronger effect = lower value 0.994 | locus YOR270C, strain vph1, stronger effect = lower value 0.807 | locus YOR290C, strain snf2, stronger effect = lower value 0.937 | locus YPL106C, strain sse1, stronger effect = lower value 1.12 | locus YPL240C, strain hsp82, stronger effect = lower value 1.03 | locus YPL241C, strain CIN2, stronger effect = lower value 0.997 | locus YPL256C, strain CLN2, stronger effect = lower value 1.05 | locus YPR163C, strain tif3, stronger effect = lower value 0.968 | locus YPR167C, strain met16, stronger effect = lower value 0.991 | strain wtn01, stronger effect = lower value 0.961
0.522 (active) and 0.953 (inactive): locus YJL095W, strain BCK1, stronger effect = lower value
